# Shown is part of a subset that was picked to be rich in hits.
# SF-1 inh: inhibitors of human nuclear receptor SF-1; Q13285; 65,000 compounds, 0.55% hits; inhibition, % at 10 µM; AID 525; CHO-K1 Gal4-SF-1 LBD luciferase reporter;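 active = inhibition above the mean inhibition of all tested compounds plus 3 SD, cut at about 48% in these data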;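 also: 0% = SF-1 transfected cells with DMSO and 100% = mock-transfected cells lacking SF-1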
# Target sequence (Q13285 whole entry, looked up, the tested form may be a part): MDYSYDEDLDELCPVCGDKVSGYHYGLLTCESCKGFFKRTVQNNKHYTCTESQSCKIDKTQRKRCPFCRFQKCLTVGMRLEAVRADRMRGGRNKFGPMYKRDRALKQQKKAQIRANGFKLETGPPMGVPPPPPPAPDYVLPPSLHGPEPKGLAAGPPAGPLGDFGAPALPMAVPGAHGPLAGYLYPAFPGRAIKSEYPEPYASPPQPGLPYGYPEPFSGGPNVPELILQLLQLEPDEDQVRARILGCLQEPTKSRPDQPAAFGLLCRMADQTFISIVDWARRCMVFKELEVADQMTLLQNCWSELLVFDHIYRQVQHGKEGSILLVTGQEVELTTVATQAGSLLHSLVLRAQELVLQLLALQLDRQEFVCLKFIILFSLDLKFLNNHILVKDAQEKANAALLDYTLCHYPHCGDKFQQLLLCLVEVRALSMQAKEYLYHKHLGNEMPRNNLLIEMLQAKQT
# The depositor's hits bear a star.
SMILES,SF-1 inh
COC(=O)C1[C@H]2C(=O)N(Cc3cccs3)C[C@]23C=C[C@H]1O3 (some centres undefined),-1.0
CCCc1nc(-c2ccc(-c3ccc(F)cc3)cc2)no1,-53.3
Fc1ccc2[nH]c3c(N4CCN(c5ccccc5)CC4)ncnc3c2c1,59.6*
COc1ccccc1NC(=O)c1nnn(Cc2ccccc2)c1NC(C)=O,-5.1
O=C(NCc1ccccc1)c1noc2c1CCCCC2,-52.5
COc1ccc(N2CCN(C(=O)CSc3ncccc3-c3nc4ccccc4[nH]3)CC2)cc1,8.7
COc1ccc(N=CC2=C(O)CC(C)(C)CC2=O)cc1,-87.2
N#Cc1c(N)nc2c(c1-c1ccncc1)CCCCC2,6.6
COc1ccccc1NC(=O)c1cnc2n(c1=O)CCS2,-28.7
O=C1c2ccccc2C(=O)N1CCCSc1nc2ccccc2o1,2.1
Cc1cccc(-n2ncc3c(N4CCC(C)CC4)ncnc32)c1,-70.1
Cc1ccc(-c2nc(-c3ccccc3)no2)c(Cl)c1,69.6*
Cc1cc(C(=O)Nc2nc3ccc(S(C)(=O)=O)cc3s2)c(C)o1,-50.4
COc1cccc(CC(NC(C)=O)C(=O)NC2CCN(c3c4c(nc5ncnn35)CCC4)CC2)c1 (centres undefined),-71.8
O=C1c2ccccc2C(=O)N1Cc1nc(-c2ccccc2)no1,14.6
c1ccc(-c2noc(-c3cccc4ccccc34)n2)cc1,-65.1
O=C(NC1CC1)c1ccc(-c2nc3ccccc3s2)s1,79.3*
COc1ccccc1N(C(=O)CNS(=O)(=O)c1ccccc1)C(C(=O)NCc1ccco1)C(C)C (centres undefined),-4.6
O=C(COC(=O)c1ccccn1)Nc1c(Cl)cccc1Cl,10.3
O=C(c1ccccc1)C(CCC(CN1CCOCC1)C(=O)c1ccccc1)CN1CCOCC1 (centres undefined),74.1*
Cc1csc(NC(=O)c2cnc3ccccn3c2=O)n1,-61.0
CCOC(=O)C1CCN(S(=O)(=O)c2ccc(-c3nc4ccccc4s3)s2)CC1,-67.9
CCOC(=O)C1CCCN(C(=O)CCCOc2cc(=O)n(C)c3ccccc23)C1 (centres undefined),14.1
O=C(CCCC(=O)OCC(=O)NC1CCCC1)Nc1ccccn1,-1.7
O=C(O)c1ccc(COc2c(F)c(F)cc(F)c2F)cc1,-17.5
SMILES,SF-1 inh
COC(=O)c1ccc(NC(=O)Cc2ccccc2)cc1,-71.4
Cc1ccc(-c2nc(CS(=O)(=O)CC(=O)N3CC(C)CC(C)C3)c(C)o2)cc1 (centres undefined),0.0
Cc1nn(-c2nc3ccccc3s2)c(N)c1-c1ccccc1,-60.0
CC1CC(C)CN(c2ncnc3c2cnn3-c2ccc(Cl)cc2)C1 (centres undefined),-70.8
O=C(NCc1ccccn1)c1ccc2ccccc2n1,-3.7
COc1ccccc1CNC(=O)CCn1c(=O)[nH]c2ccsc2c1=O,-0.2
COc1cccc(-c2nc(CS(=O)(=O)CC(=O)N3CCN(C)CC3)c(C)o2)c1,-6.6
CCOc1cc(C(=O)Nc2ccc(S(=O)(=O)N3CCOCC3)cc2)cc(OCC)c1OCC,-12.5
Brc1ccc(-c2nc(-c3ccccc3)no2)o1,-62.6
O=S(=O)(Nc1cccc(C(F)(F)F)c1)c1cccnc1,5.1
CCCNC(=O)c1cc(-c2ccc(Br)cc2)on1,-57.8
CC(C)c1nc2n[nH]c(N)c2c2c1CCCC2,4.6
Cn1c(=O)c2[nH]cnc2n(-c2ccccc2)c1=O,5.4
Cc1nnc(SCC(=O)N2c3ccccc3CC2C)s1 (centres undefined),6.4
COc1cc(CSc2nnnn2-c2ccc(C)cc2)cc(OC)c1OC,62.0*
Cc1occc1C(=O)N1CCN(c2ccc(Cl)c(Cl)c2)CC1,55.8*
CN(Cc1ccccc1)Cc1c(F)cccc1F,17.0
O=C(NCc1ccc(F)cc1)c1noc2c1CCCC2,3.3
O=S(=O)(NC1CC2CCC1C2)c1ccc2c(c1)OCCO2 (centres undefined),10.1
CCCc1cc(=O)n2[nH]c(-c3ccc(Br)cc3)cc2n1,-111.6
COc1ccc(CCNS(=O)(=O)c2ccc(C3CNC(=O)C3)cc2)cc1OC (centres undefined),-0.2
Cc1ccccc1Cc1c(C)nc2c(C(=O)N3CCN(Cc4ccc5c(c4)OCO5)CC3)cnn2c1C,9.7
COc1ccccc1-n1c(SC)nc(O)cc1=O,-5.6
O=C(Nc1ccc2c(c1)OCCO2)NC12CC3CC(CC(C3)C1)C2,-74.8
O=C(CSc1nnnn1C1CCCC1)Nc1cccc(NC(=O)c2ccco2)c1,-2.8
SMILES,SF-1 inh
O=C(CSc1nnnn1C1CC2CCC1C2)Nc1ccnc2ccccc12 (centres undefined),75.9*
CS(=O)(=O)N(CC(=O)NCC1CCCO1)Cc1ccc(Cl)cc1 (centres undefined),5.4
[O-][N+]1=c2ccc(Nc3ccccc3)cc2=NC12CCCCC2,61.8*
CCOc1ccc2nc(N3CCCCCC3)sc2c1,-58.3
CCCCOc1ccccc1NC(=O)Cn1c(-c2nonc2N)nc2ccccc21,67.3*
CN(CC(=O)N1CCc2ccccc21)S(=O)(=O)c1cccs1,-55.1
COc1cccc(C(=O)Cn2c(N3CCOCC3)nc3c2c(=O)n(C)c(=O)n3C)c1,-2.1
Cc1cccc(-n2ccnc2SCC(=O)Nc2nnc(C)s2)c1,-2.7
O=C(Nc1ccc(F)c(F)c1)c1ccc(F)c(S(=O)(=O)N2CCOCC2)c1,7.1
c1cncc(-c2nnc(SCc3nc4ccccc4[nH]3)o2)c1,56.3*
Cc1ccc(-n2ncc3c(N4CCCC(C)C4)ncnc32)c(C)c1 (centres undefined),-58.7
COc1ccc(OC)c2sc(NC(=O)C3=COCCO3)nc12,-13.6
CCOC(=O)N1CCC(NC(=O)C2CCN(Cc3nc(-c4ccc(CC)cc4)oc3C)CC2)CC1,16.2
c1ccc(-c2noc(-c3ccc4ccccc4c3)n2)cc1,50.4*
Cc1ccc(-c2cc(C(=O)NCc3cccs3)no2)cc1,-60.3
CCOC(OCC)P(=O)(c1ccccc1)c1ccccc1,-19.8
Cc1ccc(-n2nc3c(c2NC(=O)c2ccc4c(c2)OCO4)CSC3)cc1,14.6
O=c1c2ccccc2nc2sc3ccccc3n12,-56.8
O=C(Nc1ccc2c(c1)OCO2)C1COc2ccccc2O1 (centres undefined),-10.7
O=C(N=C1SCC(=O)N1c1ccccc1Cl)c1ccco1,-54.7
CCOc1ccc(-c2cc(CCCC(=O)NCCCOC)no2)cc1,57.9*
CCc1nnc(NC(=O)c2cc3c(s2)CCCCC3)s1,-73.5
O=C(Nc1ccc2c(c1)OCO2)c1cccs1,-60.7
Cc1ccc(-c2ccc(CCC(=O)O)n2NC(=O)c2cccs2)cc1,-9.5
COc1ccc(OC)c(NC(=O)CSc2nnnn2-c2ccc3c(c2)OCO3)c1,90.9*
SMILES,SF-1 inh
COc1cccc2sc(Nc3nc(-c4ccccn4)cs3)nc12,95.6*
O=C(Nc1ccc(F)c(F)c1)c1ccc2c(c1)OCO2,-66.2
CCOC(=O)N1CCC(Nc2c(Nc3cccc(CC)c3)c(=O)c2=O)CC1,25.7
Cc1cc(/C=N/n2cnnc2)c(C)n1-c1ccc(OCc2ccccc2F)cc1,84.5*
CC(C)c1ccc2oc(-c3cc(N)ccc3O)nc2c1,59.8*
CCC(C)n1cnc2c(c1=O)c1nc3ccccc3nc1n2Cc1ccc2c(c1)OCO2 (centres undefined),-20.0
Cc1cccc2cc(COC(=O)c3cccnc3)c(=O)[nH]c12,9.2
CCOc1ccc(-c2nc(CSCC(=O)NCc3ccco3)c(C)o2)cc1,94.5*
CC(=O)c1cc2c(=O)c3cc(C)ccc3oc2nc1C,-38.2
CCOC(=O)c1sc(-c2ccc(OC)cc2)cc1N,-62.5
COc1ccc2nc(NC(=O)c3ccc(-n4nc(C)cc4C)cc3)sc2c1,15.0
N#CNC(N)=Nc1cccc(Cl)c1,2.6
